Shown are actives, neighbours in structure and some others; about 4.1% of the full set was active somewhere.
PRMT1 FP inh = PRMT1 (human) inhibition, primary screen; Q99873; recombinant PRMT1, activity-based probe fluorescence polarization; inhibition, % at 2.79 µM; hit rate 1.3% among 370,000; AID 652257;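 active = inhibition above about 21% made by adding two undisclosed values, limit read from the data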
LEDGF integ inh = blocks HIV-1 LEDGF/p75-dependent DNA integration; TR-FRET IN-LEDGF/p75 DNA integration, Eu/Cy5; inhibition, % at 3.7 µM; hit rate 0.64% among 370,000; AID 743269;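 active = inhibition above the screen-wide mean plus 3 SD, cut at about 13% in these data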;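 note: signal is the Cy5 over europium emission ratio at 671 and 618 nm; 0% = plate median of compound wells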
UHRF1 binding = blocks human UHRF1 binding to methylated DNA. inhibition, % at 4.4 µM. Q96T88. hit rate 0.75% among 370,000. UHRF1 binding to methylated oligo, TR-FRET;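 note: UHRF1 SRA domain binding a hemimethylated CpG hairpin DNA probe; 0% = median of test compound wells and 100% = reference inhibitor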
Target sequence (Q96T88 whole entry, looked up, the tested form may be a part): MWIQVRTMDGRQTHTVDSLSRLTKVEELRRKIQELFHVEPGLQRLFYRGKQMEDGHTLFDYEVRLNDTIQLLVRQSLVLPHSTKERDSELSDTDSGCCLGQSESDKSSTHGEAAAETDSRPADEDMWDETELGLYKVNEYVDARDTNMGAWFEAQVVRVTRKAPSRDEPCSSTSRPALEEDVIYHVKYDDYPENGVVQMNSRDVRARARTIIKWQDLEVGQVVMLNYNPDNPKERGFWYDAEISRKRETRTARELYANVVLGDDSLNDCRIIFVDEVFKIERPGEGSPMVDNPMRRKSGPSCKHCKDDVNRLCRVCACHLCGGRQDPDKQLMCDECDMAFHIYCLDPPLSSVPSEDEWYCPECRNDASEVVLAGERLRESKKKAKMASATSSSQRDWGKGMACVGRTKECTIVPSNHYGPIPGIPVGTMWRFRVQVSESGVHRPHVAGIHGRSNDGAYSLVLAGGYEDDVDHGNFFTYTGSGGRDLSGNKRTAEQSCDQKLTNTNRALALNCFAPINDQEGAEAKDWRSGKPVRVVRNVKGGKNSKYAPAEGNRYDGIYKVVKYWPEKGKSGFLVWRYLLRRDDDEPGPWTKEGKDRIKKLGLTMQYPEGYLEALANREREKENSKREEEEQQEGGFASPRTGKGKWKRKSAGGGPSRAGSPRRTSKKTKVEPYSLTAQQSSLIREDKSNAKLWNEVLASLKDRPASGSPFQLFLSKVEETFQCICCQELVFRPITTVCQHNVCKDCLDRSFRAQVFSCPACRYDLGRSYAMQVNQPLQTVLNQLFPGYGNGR
MBD2 inh = blocks human MBD2 binding to methylated DNA. inhibition, % at 4.4 µM. AID 686964. TR-FRET, MBD2 binding to methylated oligonucleotide. hit rate 0.31% among 370,000. Q9UBB5; in the data active = inhibition above about 13%
ABHD5-PLIN5 inh = blocks binding of human ABHD5 to perilipin-5; Split G. princeps luciferase complementation, luminescence, 4 h; inhibition, % at 4 µM; hit rate 0.78% among 360,000; AID 602281;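 active = inhibition above the mean inhibition across every tested compound plus 3 SD, cut at about 22% in these data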;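 note: 0% = DMSO only wells and the 100% control is not disclosed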
rCAG RNA binder = r(CAG) repeat RNA binding | TO-PRO-1 dye displacement fluorescence | inhibition, % at 3 µM | hit rate 1.3% among 370,000;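 active = inhibition above the plate cutoff, the mean of all test compounds on that plate plus 3 SD, cut at about 35% in these data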;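 note: 0% = DMSO alone and 100% = 100 µM mitoxantrone as full dye displacement; higher means more dye released from RNA so lower well fluorescence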
UHRF1 ctr MBD2 = UHRF1 methyl-oligo binding inhibition as MBD2 counter-screen; shares compounds with MBD2 inh; UHRF1 binding to methylated oligonucleotide, TR-FRET; inhibition, % at 4.4 µM; hit rate 25% among 1,000;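 note: UHRF1 SRA domain binding a labeled hemimethylated CpG hairpin DNA; 0% = vehicle only and 100% = reference inhibitor with vehicle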
MBD2 confirm = MBD2-DBD methyl-DNA binding inhibition, TR-FRET confirmation; shares compounds with MBD2 inh; TR-FRET MBD2-DBD binding to methylated oligonucleotide; inhibition, % at 4.4 µM; hit rate 26% among 1,000; AID 720531; in the data active = inhibition above about 14%
Numbers without * were called inactive; / = not tested or not shown. Cut-off read from the data, not from the text of the source, unless noted: active = inhibition above about 21%; inactive = the rest.

SMILES	PRMT1 FP inh	LEDGF integ inh	UHRF1 binding	MBD2 inh	ABHD5-PLIN5 inh	rCAG RNA binder	UHRF1 ctr MBD2	MBD2 confirm
CCOc1ccc(NC(=O)NN2C(C)CCCC2C)cc1 (centres undefined)	-8	5	-4	102*	0	-6	7	0
O=C(O)CCN=Cc1c(O)c2ccccc2oc1=O	0	1	2	-3	5	3	/	/
O=C(/C=C/c1ccc2ccccc2c1)c1ccoc1	0	2	-7	20*	25*	14	7	2
CC(/C=N/n1c(-c2ccc(C)cc2)n[nH]c1=S)=C\c1ccco1	18	5	-2	-5	3	28	/	/
COc1ccc2cc3cc(C(=O)Nc4ccc(F)cc4)sc3nc2c1	10	-3	8	29*	/	/	29*	28*
Cc1ccc(NS(=O)(=O)c2ccc(Cl)c(C(=O)Nc3cccc(C(=O)O)c3)c2)cc1	-4	-1	-1	0	-2	24	/	/
CC(=Cc1ccccc1)C(=O)c1ccccc1	-4	6	13	3	-5	0	/	/
c1ccc(COCCc2cn(Cc3ccccc3)c3ccccc23)cc1	5	-4	1	0	/	2	/	/
CCN(c1ccccc1)S(=O)(=O)c1cc(C(=O)O)ccc1C	6	9	60*	25*	-2	15	51*	27*
CCCC(=O)Nc1ccc(NC(=O)CCc2ccccc2)cn1	1	-3	4	69*	-4	-1	7	5
O=C(NCc1ccc2c(c1)OCO2)C1CCC(CNS(=O)(=O)c2ccc(Cl)cc2)CC1 (centres undefined)	-1	-1	-2	20*	2	-4	8	3
O=S1(=O)c2ccc(N3CCCC3)cc2Oc2ccccc2CN1Cc1cn(Cc2ccc(C(F)(F)F)cc2)nn1	-4	-1	1	1	/	12	/	/
CCOC(=O)C1=C(c2ccccc2)N=c2s/c(=C\c3cc(OC)c(OC)c(OC)c3)c(=O)n2C1c1cccs1 (centres undefined)	-3	-1	-4	1	0	5	/	/
Cc1ccc(CN2C(=O)C3CCCN3c3ncccc32)cc1 (centres undefined)	2	-2	-2	52*	3	10	5	3
COc1cc(OC)cc(-c2sc3ccc(OC)cc3c2C#CC2(N)CCCCC2)c1	4	9	29*	14*	11	12	3	7
Cc1cc(C)c2c(N)c3cccc(C)c3nc2n1	3	-4	29*	25*	6	15	38*	41*
COc1cccc(C2c3c(ncn(-c4ccccc4)c3=N)Oc3ccc4ccccc4c32)c1OC (centres undefined)	-2	0	1	-6	/	/	/	/
CC(=O)C1=C(O)C(=O)N(c2ccc(O)cc2)C1c1ccccc1 (centres undefined)	0	-8	-2	22*	4	2	6	1
CC(C)CNC(=O)OCc1cn(Cc2c(F)cccc2F)nn1	-6	6	-1	2	/	-1	/	/
O=C(CSCc1ccccc1)Nc1ccc(F)c(F)c1	2	-1	0	16*	0	4	8	5
CC1CCCCN1C(=O)CNCc1ccc(F)cc1 (centres undefined)	-4	0	0	37*	-1	-3	6	2
Cn1c(SCc2ccc(Cl)cc2)nnc1-c1ccc2nonc2c1	-1	-2	4	21*	0	-3	7	3
CCN(CC)CCNc1nc2cc(OC)c(OC)cc2c2nc(-c3ccccc3)nn12	1	-4	38*	31*	9	3	34*	25*
CN(C(=O)[C@@H](C1CC1)[C@@H](O)c1ccc2ccccc2c1)c1ccccc1	-5	4	-2	-9	/	-3	/	/
Cc1ccc(C)c(NC(=O)Cn2nc(C)c3ccccc3c2=O)c1	-1	2	2	17*	-1	-4	9	3
SMILES	PRMT1 FP inh	LEDGF integ inh	UHRF1 binding	MBD2 inh	ABHD5-PLIN5 inh	rCAG RNA binder	UHRF1 ctr MBD2	MBD2 confirm
Cc1cc2c(=Cc3ccc(N(C)C)cc3)c3ccccc3n2[n+]1C	4	0	47*	32*	13	9	60*	64*
COc1ccc(Oc2ccc(C(F)(F)F)cc2NC(=O)c2ccc(F)cc2)cc1	0	-3	3	6	-6	3	/	/
O=c1[nH]c(SCCOc2ccccc2F)nc2ccccc12	6	2	23*	14*	-3	3	6	2
CCCc1c(C)[nH]c2ccc(C(=O)O)cc2c1=S	15	12	77*	25*	1	45*	38*	23*
COc1ccccc1N1CCN(S(=O)(=O)c2ccc3c(c2)n(C)c(=O)c(=O)n3C)CC1	-1	4	-1	5	/	5	/	/
Cc1onc(C(=O)N2CCN(C(c3ccccc3)c3ccccc3)CC2)c1Br	-5	6	-3	2	/	/	/	/
CC(=O)Nc1sc2c(c1-c1nc3ccccc3s1)CCCNC2	2	4	-4	21*	/	/	10	32*
COc1cccc(CNc2nc3cc(-c4ccccc4)sc3c(=O)n2C)c1	-2	5	1	-1	-1	4	/	/
COc1cc(OC)c(NC(=O)c2ccccc2F)cc1Cl	0	-1	4	-2	2	2	/	/
CCN(CC)S(=O)(=O)c1ccc(C(=O)NCc2nnc(SCC(=O)OC)n2C)cc1	0	-1	0	21*	-4	-3	3	4
C=CCN1[C@H](CC(C)C)COc2cc(F)ccc2S1(=O)=O	1	-3	1	5	/	1	/	/
COC(=O)C[C@H]1C[C@H]2c3cc(NS(=O)(=O)c4ccc(OC)cc4)ccc3O[C@H]2[C@H](CO)O1	1	-2	12	21*	-1	3	9	3
O=c1oc2cc(O)c(Cl)cc2c2ccccc12	2	-10	2	1	5	5	/	/
CCCOCc1ccc(O)c2ncccc12	0	-2	-1	19*	0	4	0	2
CCOC(=O)CNC(=O)CSc1nnnn1-c1ccc(C)c(C)c1	0	-3	1	0	7	-2	/	/
O=C(CCN1C(=O)/C(=C/C=C/c2ccccc2)SC1=S)Nc1nccs1	6	4	2	2	3	4	/	/
O=C(NCCCN1CCOCC1)C(=O)NCc1ccc(Cl)cc1	0	-1	1	13*	2	-4	7	3
CNC12CCc3cc(OC)c(OC)c(c31)-c1cc3c(cc1C2)OCO3 (centres undefined)	16	12	30*	23*	/	0	11	9
COC(=O)c1ccc(-n2c(CCC(=O)O)ccc2-c2ccccc2)cc1	/	/	/	/	12	/	/	/
